Pf growth 48h: P. falciparum growth inhibition at 48 hours (one generation). P. falciparum luciferase growth in erythrocytes, 48 h. Potency, µM (doses to about 28.7 µM), for the others: at the highest dose activity change, negative = inhibition, hits mostly inhibitors. 5.9% of 310,000 active. AID 504832; further: potency means the concentration at half of the fitted maximal effect; on the % scale 0 is the no-effect control and ±100 the full control effect
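Cell-based growth assay: transgenic P. falciparum expressing firefly luciferase, cultured in red cells within RPMI 1640 containing 0.5% w/v Albumax, 24 mM bicarbonate and gentamycin. A drop in luciferase activity indicates inhibition.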
AMA1-RON2 inh: AMA1-RON2 (P. falciparum) interaction inhibition; AlphaScreen AMA1-biotinylated RON2 peptide binding; Potency, µM (top dose mostly 58.2 µM), for inactives: at the highest dose activity change, negative = inhibition, usual class: inhibitors; 0.2% of 360,000 active;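 further: potency means the concentration at half of the fitted maximal effect; 0% = vehicle wells and -100% = peptide control; nearly all actives have a fitted effect of over 45% in size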
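AMA1 (3D7) with his tag at 25 nM final met compounds first, then biotinylated RON2 peptide at 25 nM; detection used donor plus acceptor beads, 10 µg/mL apiece, read by AlphaScreen after 30 min at room temperature.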
Pf growth 96h: inhibits malaria parasite growth, 96 h. P. falciparum luciferase reporter growth, 96 h. Potency, µM (top dose mostly 28.7 µM), for the others: at the top dose activity change, negative = inhibition, hits mostly inhibitors. 6.9% of 320,000 active. AID 504834; further: potency means the concentration at half of the fitted maximal effect; on the % scale 0 is the no-effect control and ±100 the full control effect
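Erythrocytes infected with luciferase-expressing P. falciparum were dispensed at 2% hematocrit and 0.05% parasitemia (final), then incubated with compounds 96 hours at 37 C in 5% CO2. Luminescence after detection reagent addition reported growth.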
HCV inh: HCV inhibition | Huh7.5.1 HCVcc-Cre infection, luciferase reporter, 44 h | Potency, µM (doses to about 41.8 µM), for inactives: top-dose activity change, negative = inhibition, most hits filed as inhibitors | 3.4% of 340,000 active | AID 651820; further: potency means the concentration at half of the fitted maximal effect; on the % scale 0 is the no-effect control and ±100 the full control effect
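Reporter virus HCVcc-Cre (~0.5 moi) infects cells exposed to compound; seeding density 1,000 cells/well with 4 h settling beforehand. Luminescence, 15 sec read, taken 44 h post-infection following a 15 min RT substrate incubation.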
Shiga toxin inh: Shiga toxin inhibition | AID 2315 | inhibition, % at 38.7 µM | Vero cells, Shiga toxin protein synthesis inhibition reporter | 9.2% of 290,000 active; in the data active means inhibition mostly above about 28%, no sharp cut-off; inactive means mostly below about 43%; further: 0% is about no effect
CHX counter: affects cycloheximide protein synthesis inhibition readout, counter-screen | cell reporter, cycloheximide protein synthesis inhibition counterscreen | max response, % | 12% of 300,000 active | AID 2314; in the data active means max response mostly above about 13%, no sharp cut-off; inactive means mostly below about 14%; further: read at 38.3 µM for the half of the compounds with a filed dose; 0% is about no effect
* hit, by the source's call; [ ] = remark or other dose. Shown are actives, neighbours in structure and some others; about 21% of the full set was active somewhere. Unless noted, the call rests on the fitted dose curve; in most records, active means well fitted curve in the direction sought with a large enough effect; inconclusive means small, poorly fitted or top-dose-only effect, or another doubt; inactive means no such curve, though single readings can be large; an effect the other way counts as inactive or inconclusive.

CCOC(=O)C1(Cc2ccc(Cl)cc2)CCN(C(=O)c2cc(C)nc(C)n2)CC1 was read as Pf growth 48h 0.7%, AMA1-RON2 inh -15.3%, Pf growth 96h inconclusive, HCV inh 7.7%, Shiga toxin inh -1.9 and CHX counter -3.2.
`O=C(CCN1C(=O)C2C3CCC(C3)C2C1=O)OCC(=O)c1ccc(Cl)cc1` (centres undefined) gave Pf growth 48h 10.3%, AMA1-RON2 inh -0.3%, Pf growth 96h -14.3%, HCV inh 16.2%, Shiga toxin inh -2.0 and CHX counter -3.3.
Screening CN(C)c1ccc(C(=O)c2ccc(N(C)C)cc2)cc1 returned AMA1-RON2 inh -10.9%, Pf growth 96h 102.6%, HCV inh inconclusive, Shiga toxin inh 40.0 and CHX counter 17.4*.
Screening O=C(OCCOc1ccccc1Cl)c1ccc(-n2cnnn2)cc1 returned Pf growth 48h 81.1%, AMA1-RON2 inh 14.1%, Pf growth 96h 37.2%, HCV inh 1.0%, Shiga toxin inh 74.9 and CHX counter 35.6*.
For Clc1cnc(N/N=C/c2ccco2)c(Cl)c1 the results were Pf growth 48h 282.2%, AMA1-RON2 inh 25.3%, Pf growth 96h 95.5%, HCV inh -15.7%, Shiga toxin inh 94.5* and CHX counter 57.2*.
O=C(OCc1ccccc1F)c1cc(S(=O)(=O)N2CCCCC2)ccc1N1CCOCC1 was read as AMA1-RON2 inh -7.5%.
COc1cccc(-c2nn3c(-c4ccco4)nnc3s2)c1 was read as Pf growth 48h 10.1%, AMA1-RON2 inh -11.2%, Pf growth 96h 8.28µM*, HCV inh 0.4%, Shiga toxin inh 36.5 and CHX counter 4.4.
Screening CN(C)/C(=C\C(=O)c1ccccc1)C(=O)c1ccccc1 returned AMA1-RON2 inh 2.8% and HCV inh 6.8%.
For Cc1ccc(C2CC2c2n[nH]c(=S)n2-c2ccc(C)cc2)cc1 (centres undefined) the results were Pf growth 48h -1.0%, AMA1-RON2 inh 52.7%, HCV inh 25.1µM*, Shiga toxin inh -6.1 and CHX counter 8.7.
`O=c1c2c3c(sc2ncn1/N=C/c1cccnc1)CCCC3` gave Pf growth 48h -11.9%, AMA1-RON2 inh -13.6%, Pf growth 96h -13.9%, HCV inh 23.6%, Shiga toxin inh 100.2* and CHX counter 25.8*.
`COn1c(-c2ccccc2)nc2ncccc21` gave Pf growth 48h 25.1%, AMA1-RON2 inh 6.9%, Pf growth 96h 27.8%, HCV inh 4.7%, Shiga toxin inh -4.7 and CHX counter 4.3.
O=C(COC(=O)C1=COCCO1)NCc1ccc(Cl)cc1 was read as Pf growth 48h 0.2%, AMA1-RON2 inh 4.8%, Pf growth 96h 15.2%, HCV inh 1.9%, Shiga toxin inh 33.5 and CHX counter 16.9.
Screening COc1ccc(OC)c(Nc2nc(-c3ccccc3O)nc3ccccc23)c1 returned Pf growth 48h -2.6%, AMA1-RON2 inh -29.9%, Pf growth 96h inconclusive, HCV inh inconclusive, Shiga toxin inh -27.6 and CHX counter -0.9.
Screening O=C(Nc1ccccc1C(=O)Nc1ccccc1)c1ccccc1F returned Pf growth 48h 5.6%[0.00184 µM], AMA1-RON2 inh 8.0%, Pf growth 96h inconclusive, HCV inh -12.0%, Shiga toxin inh -3.8 and CHX counter -4.6.
For O=C(O)CN1C(=O)/C(=C\c2cc(Br)ccc2OCc2ccc(F)cc2)SC1=S the results were Pf growth 48h 19.7%, AMA1-RON2 inh -7.8%, Pf growth 96h -12.3%, HCV inh 11.7%, Shiga toxin inh -6.9 and CHX counter -4.0.
`COc1ccc(-c2nnc(-c3cc4c(ccc5ccccc54)oc3=O)o2)cc1` gave Pf growth 48h 76.2%, AMA1-RON2 inh -4.0%, Pf growth 96h 3.9%, HCV inh -5.7%, Shiga toxin inh -6.2 and CHX counter 1.3.
Screening COc1ccc(-c2nnc(N(C)C(=O)c3ccco3)s2)cc1OC returned Pf growth 48h 22.4%, AMA1-RON2 inh 0.0%, Pf growth 96h -19.7%, HCV inh -5.7%, Shiga toxin inh 13.0 and CHX counter -2.4.
CC1CCN(C(=O)CSc2nc(C(C)C)nc3c2c(=O)n(C)c(=O)n3C)CC1 was read as Pf growth 48h inconclusive, AMA1-RON2 inh 17.7%, Pf growth 96h inconclusive, HCV inh inconclusive, Shiga toxin inh 9.4 and CHX counter -0.7.
COc1ccc(CNC(=O)CCC(=O)N2CCN(S(=O)(=O)c3ccc(Cl)cc3)CC2)cc1 was read as Pf growth 48h -29.7%, AMA1-RON2 inh -2.7%, Pf growth 96h inconclusive, HCV inh -14.6%, Shiga toxin inh -16.3 and CHX counter -1.9.
O=C(COC(=O)c1cnccn1)c1ccc2ccccc2c1 was read as Pf growth 48h 3.2%, AMA1-RON2 inh 11.3%, HCV inh 14.5%, Shiga toxin inh 11.8 and CHX counter 5.9.
For COc1cccc(OC)c1-c1nn2c(-c3ccco3)nnc2s1 the results were Pf growth 48h -5.0%, AMA1-RON2 inh 3.2%, Pf growth 96h 91.6%, HCV inh -8.2%, Shiga toxin inh 199.8* and CHX counter 56.4*.
Cc1ccc(C(=O)N/N=C2\CCc3ccccc32)c(C)c1 was read as Pf growth 48h 166.4%, AMA1-RON2 inh -5.8%, Pf growth 96h inconclusive, HCV inh 3.6%, Shiga toxin inh 151.8* and CHX counter 63.2*.
For Cc1ccc(NC(=O)c2snnc2C)cc1Cl the results were Pf growth 48h 19.3%, AMA1-RON2 inh -15.5%, Pf growth 96h inconclusive, HCV inh -1.7%, Shiga toxin inh 25.8 and CHX counter 11.5*.
`CCOC(=O)CC(=O)CSc1nc2ccccc2c(=O)n1-c1ccc(C(=O)NCCOC)cc1` gave Pf growth 48h 5.22µM*, AMA1-RON2 inh 39.5%, Pf growth 96h inconclusive, HCV inh -7.7%, Shiga toxin inh -12.1 and CHX counter 0.8.
For CCc1c(C2CC2)ncn1Cc1cccc(-c2ccccc2)c1 the results were AMA1-RON2 inh -4.3%.
For Cn1c(=O)c2[nH]c(C(O)c3ccc(Cl)cc3)nc2n(C)c1=O (centres undefined) the results were AMA1-RON2 inh -3.8% and HCV inh inconclusive.
`CCc1ccc(-c2cc(C)no2)cc1S(=O)(=O)N1CCN(c2cccc(C)c2C)CC1` gave Pf growth 48h 5.22µM*, AMA1-RON2 inh -9.9%, Pf growth 96h 11.7µM*, HCV inh -0.3%, Shiga toxin inh -6.3 and CHX counter 7.7.
C=CCc1cccc(/C=N/NC(=O)CCCNc2ccc(C)cc2)c1O was read as Pf growth 48h -7.6%, AMA1-RON2 inh -12.6%, Pf growth 96h inconclusive, HCV inh -10.6%, Shiga toxin inh -8.6 and CHX counter -10.1.
COc1ccc(NS(=O)(=O)c2cc(NC(=O)/C=C/c3ccccc3OC)ccc2N2CCCCC2)cc1 was read as Pf growth 48h 1.04µM*, AMA1-RON2 inh -20.8%, Pf growth 96h 1.04µM*, HCV inh 3.6%, Shiga toxin inh 17.0 and CHX counter -2.0.

Source: PubChem BioAssay
